Measured values from the supplement of paper PMC8047044.
Counter-ions that a name gives are not always drawn.

Columns and labels:
[1] = system: Neuro-2a; assay: neurite formation score, plate-normalized to DMSO control mean 5.04 (score (0-8 scale)); higher = more or longer neurites; conditions: 1 µM
Method: (§1)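 Neuro-2a mouse neuroblastoma cells in PLL-coated 96-well plates were pre-treated for 1 h in DMEM(+) with each kinase inhibitor at 1 µM, then switched to serum-free DMEM(-) with inhibitor to induce neurite outgrowth and fixed about 2-3 h later. Three blinded observers scored neurite formation from 0 (no neurites) to 8 (long neurites on almost all cells).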

[2] = system: Neuro-2a; assay: as above; conditions: 0.1 µM
Method: as §1, with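 “at 0.1” for “at 1”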

SMILES | neurite formation score [1] | neurite formation score [2]
COc1cc2nccc(Oc3ccc(NC(=O)Nc4cc(C)on4)c(Cl)c3)c2cc1OC [Tivozanib (AV-951)] | 4.24 | 4.71
N#Cc1c(NC(=O)c2cccc3ccccc23)sc2c1CCCC2 | 0.543 | 0.751
O=C(Nc1ccc2[nH]nc(-c3ccncc3)c2c1)[C@@H]1CCN(CC(=O)N2CCN(c3ccc(-c4ncccn4)cc3)CC2)C1 | 3.8 | 5.09
CC(C)(C)Cn1c(N)nc2ccc(-c3[nH]c(C(C)(C)C)nc3-c3ccc(F)cc3)nc21 | 4.57 | 5.54
O=C(NC1CCNCC1)c1n[nH]cc1NC(=O)c1c(Cl)cccc1Cl | 5.57 | 5.88
Cc1cc(C(C)Nc2ccccc2)c2nc(N3CCOCC3)cc(=O)n2c1 (configuration not stated) | 4.47 | 3.76
N#Cc1cccc(-c2c[nH]c3ncnc(N4CCOCC4)c23)c1 | 5.21 | 4.75
CS(=O)(=O)N1CCN(Cc2cc3nc(-c4cccc5[nH]ncc45)nc(N4CCOCC4)c3s2)CC1 [GDC-0941 dimethanesulfonate] | 2.8 | 2.09
Cc1cc(Nc2cc(N3CCN(C)CC3)nc(/C=C/c3ccccc3)n2)n[nH]1 | 3.02 | 3.92
CCc1cnn2c(NCc3ccc[n+]([O-])c3)cc(N3CCCC[C@H]3CCO)nc12 | 3.14 | 3.42
O=C(Cc1ccc(-c2ccc(OCCN3CCOCC3)cc2)cn1)NCc1ccccc1 [KX2-391 dihydrochloride] | 0.692 | 0.584
C=CC(=O)Nc1cccc(Oc2nc(Nc3ccc(N4CCN(C)CC4)cc3OC)ncc2Cl)c1 | 4.24 | 4.04
N#CC[C@H](C1CCCC1)n1cc(-c2ncnc3[nH]ccc23)cn1 [Ruxolitinib phosphate] | 5.02 | 4.92
O=C(O)c1ccc(Nc2ncc3c(n2)-c2ccc(Cl)cc2C(c2c(F)cccc2F)=NC3)cc1 | 3.47 | 2.76
CO[C@@H](C(=O)N1Cc2[nH]nc(NC(=O)c3ccc(N4CCN(C)CC4)cc3)c2C1)c1ccccc1 | 3.69 | 4.58
Cc1ncc(-c2ccnc(Nc3ccc(S(C)(=O)=O)cc3)n2)n1C(C)C | 4.24 | 3.54
Cc1cc(C(=O)NOCCO)c(Nc2ccc(I)cc2F)n(C)c1=O | 3.96 | 3.92
COc1ccc(S(=O)(=O)N(CCO)c2ccccc2CN(C)C/C=C/c2ccc(Cl)cc2)cc1 [KN-93 Phosphate] | 4.21 | 4.42

SMILES | neurite formation score [1] | neurite formation score [2]
CC(C)(C)NS(=O)(=O)c1cncc(-c2cc(F)c3nc(N)nn3c2)c1 | 4.36 | 4.92
COCCOc1ccc2c(c1)ncn2-c1ccc2cccc(N3CCC(N)CC3)c2n1 | 4.88 | 5.08
O=C1NCCCc2c1oc1ccc(O)cc21 | 5.29 | 4.58
O=c1cc(CN2CCOCC2)occ1OCCCCCSc1ccnc2cc(C(F)(F)F)ccc12 | 4.21 | 5.75
CC(C)n1nc(-c2cc3cc(O)ccc3[nH]2)c2c(N)ncnc21 | 3.47 | 4.76
COc1cc2ncnc(Nc3cccc(Cl)c3F)c2cc1OC(=O)N1CCN(C)C[C@H]1C | 4.54 | 4.75
Cc1c(CN2CCN(C(=O)[C@H](C)O)CC2)sc2c(N3CCOCC3)nc(-c3cnc(N)nc3)nc12 | 4.21 | 4.42
CCn1cc(-c2ccnc3[nH]c(-c4cccc(CN(C)C)c4)cc23)c(-c2ccc(NC(=O)N(C)C)cc2)n1 | 4.69 | 5.25
O=C(/C=C/c1ccc2ccccc2n1)c1ccncc1 | 5.21 | 3.08
CN(C)CCSSCCNC(=O)C1CCN(C(=O)CSc2ccc(Cl)cc2)CC1 | 3.63 | 4.58
CCCCCCCCCCCCCCCCOP(=O)([O-])OCC[N+](C)(C)C [Miltefosine] | 5.63 | 2.58
CNC(=O)c1ccccc1Sc1ccc2c(/C=C/c3ccccn3)n[nH]c2c1 | 3.57 | 4.54
COc1cc2ncc(-c3ccccc3)nc2cc1OC [Tyrphostin AG 1296] | 5.24 | 5.04
O=C(NCc1ccccc1)c1csc(Nc2ccncn2)n1 [Thiazovivin] | 4.57 | 4.88
Cc1nc2c(-c3cnc(N)nc3)nc(N3CCOCC3)nc2n1C(C)C | 4.02 | 4.25
CS(=O)(=O)c1cccc(CNc2nc(Nc3ccc4c(c3)CCC(=O)N4)ncc2C(F)(F)F)c1 | 3.47 | 5.09
O=C(Nc1ccc(OC(F)(F)F)cc1)c1sccc1NCc1ccnc2ccccc12 | 3.91 | 3.38
CCN1CCN(Cc2ccc(Nc3ncc(F)c(-c4cc(F)c5nc(C)n(C(C)C)c5c4)n3)nc2)CC1 | 4.57 | 3.04
